{
  "source": "PubChem BioAssay AID624037",
  "about": "(The Scripps Research Institute Molecular Screening Center, 2012)",
  "note": "Among all 360,000 compounds or so, about 700 (0.19%) were called active. This excerpt belongs to a sample that is enriched for actives. Values without a mark were called inactive.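 How the source made its calls: active means activation above the run's mean over test compounds plus 3 SD (cut at about 23% in these data); inactive means the rest.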",
  "data": [
    {"target": "Muscarinic acetylcholine receptor M5 (Homo sapiens) (UniProt P08912)", "sequence (P08912 whole entry, looked up)": "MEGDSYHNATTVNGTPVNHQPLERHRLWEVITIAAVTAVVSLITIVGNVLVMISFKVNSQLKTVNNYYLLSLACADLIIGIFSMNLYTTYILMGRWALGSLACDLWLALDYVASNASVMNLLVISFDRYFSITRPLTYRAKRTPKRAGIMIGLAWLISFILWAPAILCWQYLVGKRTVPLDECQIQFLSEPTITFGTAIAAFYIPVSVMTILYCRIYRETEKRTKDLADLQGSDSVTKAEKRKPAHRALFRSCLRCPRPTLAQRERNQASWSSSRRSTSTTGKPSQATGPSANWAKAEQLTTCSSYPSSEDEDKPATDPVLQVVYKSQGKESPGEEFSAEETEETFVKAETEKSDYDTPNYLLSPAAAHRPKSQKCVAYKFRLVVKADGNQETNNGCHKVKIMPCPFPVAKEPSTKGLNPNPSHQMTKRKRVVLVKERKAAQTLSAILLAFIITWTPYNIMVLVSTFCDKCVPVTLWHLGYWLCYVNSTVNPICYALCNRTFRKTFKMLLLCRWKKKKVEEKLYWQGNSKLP", "experiment": "human M5 muscarinic receptor agonists, primary screen, CHO-K1 cells, Fluo-8 calcium fluorescence (AID 624037);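 further: signal is peak over basal fluorescence ratio across the kinetic read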", "conditions": "CHO-K1 hM5 cells, at 3 µM, hits give high values, 0% DMSO wells, 100% maximal acetylcholine response", "values": [
      {"smiles": "COc1ccc(NC(=S)NCc2cccs2)c(OC)c1", "activation": "-3.29%"},
      {"smiles": "CCCCC(=O)NNC(=S)NC(=O)C(c1ccccc1)c1ccccc1", "activation": "76.2% (active)"},
      {"smiles": "COc1ccccc1C(=O)Oc1ccc(N2C(=O)CCC2=O)cc1", "activation": "-1.29%"},
      {"smiles": "CCc1sc(C(=O)N2CCN(CC(=O)Nc3cccc(F)c3)CC2)cc1C", "activation": "-3.37%"},
      {"smiles": "CC(NC(=O)c1ccco1)c1ccc2c(c1)OCO2", "note": "(centres undefined)", "activation": "-1.73%"},
      {"smiles": "CCCn1c(=O)c2c(C(F)(F)F)cc(-c3cccs3)nc2n(CCC)c1=O", "activation": "-2.81%"},
      {"smiles": "COc1cccc(CNc2nc(NCc3cccs3)nc3ccsc23)c1", "activation": "27.2% (active)"},
      {"smiles": "C/C(=C/C(=O)N1CCN(C)CC1)C(=O)O", "activation": "-1.65%"},
      {"smiles": "CC(C)[C@H](NC(=O)Nc1ccc(S(N)(=O)=O)cc1)C(=O)O", "activation": "-2.17%"},
      {"smiles": "Cc1nnc(SCC(=O)Nc2ncc3c(n2)CC(C)(C)CC3=O)s1", "activation": "-1.69%"},
      {"smiles": "O=C(NC(=S)Nc1ccc(Cl)cc1Cl)C1CC1", "activation": "-3.08%"},
      {"smiles": "CNC(=O)C1CN(C(=O)c2cccc(S(=O)(=O)N3CCc4ccccc43)c2)c2ccccc2O1", "note": "(centres undefined)", "activation": "2.34%"},
      {"smiles": "COc1cccc(CNc2nc3cc(-c4csc5ccccc45)sc3c(=O)n2C)c1", "activation": "-0.3%"},
      {"smiles": "COc1ccccc1C(=O)NC(CCSC)C(=O)NNC(=O)c1csc(N2CCOCC2)n1", "note": "(centres undefined)", "activation": "-2.2%"},
      {"smiles": "CCOC(=O)CNc1nc2ccccc2n2c(C)nnc12", "activation": "1.28%"},
      {"smiles": "CCOc1ccc(NC(=O)N(CC(C)C)CC(C)C)cc1", "activation": "-3.79%"},
      {"smiles": "CC(C)(C)N(Cc1ccccc1)C(=O)c1ccncc1", "activation": "-0.8%"},
      {"smiles": "Nc1ccc2nc3c(=O)[nH]c(=S)[nH]c3nc2c1", "activation": "13.3%"},
      {"smiles": "CC(C)C[C@H](NC(=O)NCCc1ccc(Cl)cc1)C(=O)O", "activation": "-0.97%"},
      {"smiles": "Cc1ccccc1NC(=S)NC(=O)Cc1ccc(Cl)cc1", "activation": "25.7% (active)"},
      {"smiles": "CC(=O)NC1=NN(C(C)=O)C(C)(c2ccc(C)cc2)S1", "note": "(centres undefined)", "activation": "1.09%"},
      {"smiles": "CC(=O)Nc1cccc(-c2cc3nc(NCc4cccnc4)n(C)c(=O)c3s2)c1", "activation": "0.81%"},
      {"smiles": "O=C(C1CCN(S(=O)(=O)c2cccs2)CC1)N1CCCCCC1", "activation": "-3.68%"},
      {"smiles": "O=C(Cn1cc(C(=O)C2CC2)c2ccccc21)Nc1ccccc1Cl", "activation": "1.64%"},
      {"smiles": "O=C(CCN1C(=O)[C@H]2CC=CC[C@H]2C1=O)NCc1nc(-c2ccccc2)no1", "activation": "0.28%"},
      {"smiles": "CCCCC(=O)Nc1ccc2c(c1)C(=O)NC2=O", "activation": "-1.75%"},
      {"smiles": "CC(=O)NCC(=O)N(Cc1ccco1)C1(C(=O)NC2CCCC2)CCCCC1", "activation": "-0.72%"},
      {"smiles": "O=C(Cc1ccc(Cl)cc1)NC(=S)Nc1ccccc1O", "activation": "75.2% (active)"},
      {"smiles": "CCC(=C/c1sc2ccc3ccccc3c2[n+]1C)/C=C1\\Sc2ccc3ccccc3c2N1C", "activation": "1.63%"},
      {"smiles": "C[C@@H]1CN([C@@H](C)CO)S(=O)(=O)c2ccc(-c3ccc(C(=O)N(C)C)cc3)cc2O[C@@H]1CN(C)Cc1ccccc1C(=O)O", "activation": "-0.69%"},
      {"smiles": "NS(=O)(=O)c1cccc(NC(=O)CC23CC4CC(CC(Br)(C4)C2)C3)c1", "activation": "-1.18%"},
      {"smiles": "Cc1cc(C)cc(NC(=O)N(C)Cc2ccccc2)c1", "activation": "-2.57%"},
      {"smiles": "Nc1ccc2c(c1)C(=Cc1cccnc1)c1ccccc1-2", "activation": "-7.37%"},
      {"smiles": "Cc1ccccc1N/C(SCc1ccc(Cl)cc1)=C(/C#N)C(N)=O", "activation": "-7.05%"},
      {"smiles": "CN(C)c1cc(N)c2ccccc2n1", "note": "(tested in a mixture with another compound)", "activation": "-6.58%"},
      {"smiles": "COCC1CCCN(C(=O)c2ccc3oc(C(C)C)nc3c2)C1", "note": "(centres undefined)", "activation": "-5.48%"},
      {"smiles": "C=CCC(NC(=O)Cc1ccccc1)C(=O)NCCC", "note": "(centres undefined)", "activation": "1.37%"},
      {"smiles": "CN(C(=O)CN(CCO)CC(=O)N(C)C(C)(C)Cc1ccccc1)C(C)(C)Cc1ccccc1", "activation": "39.7% (active)"},
      {"smiles": "CN(C)c1ccc(/C=C2\\NC(=S)N(Cc3ccccc3)C2=O)cc1", "activation": "41.4% (active)"},
      {"smiles": "C/C=C/c1ccc(OCC(=O)OCC(=O)Nc2c(C)nn(-c3ccccc3)c2C)c(OC)c1", "activation": "0.8%"},
      {"smiles": "COC(=O)c1sc(N)c(C(=O)OC)c1COC(=O)CNS(=O)(=O)c1ccc(C)cc1", "activation": "1.46%"},
      {"smiles": "Cc1cc(C(=O)NNC(=S)Nc2ccccc2C)cs1", "activation": "-0.42%"},
      {"smiles": "COC(=O)c1c(NC(=O)c2ccccc2F)sc2c1C(C(=O)OC)CC2", "note": "(centres undefined)", "activation": "0.55%"},
      {"smiles": "O=C(NCCSc1ncc(-c2ccccc2)[nH]1)c1ccco1", "activation": "-1.14%"},
      {"smiles": "CCN(CC)c1ccc(NC(=O)CN2C(=O)NC3(CCc4ccccc43)C2=O)cc1", "note": "(centres undefined)", "activation": "2.57%"},
      {"smiles": "O=C(NCc1cccc(Cl)c1)C1=CC=CN2CCS(=O)(=O)N=C12", "activation": "-4.02%"},
      {"smiles": "C=CCNc1nnc(SCC(=O)N2CCCCC2)c2ccccc12", "activation": "-0.35%"},
      {"smiles": "COC(=O)CSc1snnc1-c1ccc(Cl)c(Cl)c1", "activation": "-7.41%"},
      {"smiles": "Oc1ccc(CNc2ccccc2O)cc1", "activation": "3.67%"}
    ]}
  ]
}
